# Reference: PubChem BioAssay
# Active and inactive are the calls of the source. Unless noted, how the calls were made is not given here.
# How the values were obtained:
# [1] = compounds binding Alexa647 anti-His antibody – biochemical, small-molecule microarray, 635 nm fluorescence, artefact control for SMM control protein annotation, primary screen (AID 1128); details: higher = more signal;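 further: score merges feature fluorescence with signal-to-noise for each printed compound spot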
# [2] = test system: Human papillomavirus type 1a E7 protein (residues 1-88); assay: HPV1a E7 small-molecule binders, primary screen, biochemical, small-molecule microarray, residues 1-88, 635 nm (AID 1129); details: small-molecule microarray binding, fluorescence 635 nm; higher = more signal
# [3] = biological target: Focal adhesion kinase 1 (Homo sapiens) (UniProt Q05397); assay: PTK2 protein binding on printed compound slides – biochemical, small-molecule microarray, 635/667 nm fluorescence, BSA, DTT, primary screen (AID 1130); details: 635 nm fluorescence, higher = more signal;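 further: composite of spot emission at 667 nm and signal to noise over triplicate slides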
# Chain of Focal adhesion kinase 1 (Homo sapiens) (Q05397 whole entry, looked up): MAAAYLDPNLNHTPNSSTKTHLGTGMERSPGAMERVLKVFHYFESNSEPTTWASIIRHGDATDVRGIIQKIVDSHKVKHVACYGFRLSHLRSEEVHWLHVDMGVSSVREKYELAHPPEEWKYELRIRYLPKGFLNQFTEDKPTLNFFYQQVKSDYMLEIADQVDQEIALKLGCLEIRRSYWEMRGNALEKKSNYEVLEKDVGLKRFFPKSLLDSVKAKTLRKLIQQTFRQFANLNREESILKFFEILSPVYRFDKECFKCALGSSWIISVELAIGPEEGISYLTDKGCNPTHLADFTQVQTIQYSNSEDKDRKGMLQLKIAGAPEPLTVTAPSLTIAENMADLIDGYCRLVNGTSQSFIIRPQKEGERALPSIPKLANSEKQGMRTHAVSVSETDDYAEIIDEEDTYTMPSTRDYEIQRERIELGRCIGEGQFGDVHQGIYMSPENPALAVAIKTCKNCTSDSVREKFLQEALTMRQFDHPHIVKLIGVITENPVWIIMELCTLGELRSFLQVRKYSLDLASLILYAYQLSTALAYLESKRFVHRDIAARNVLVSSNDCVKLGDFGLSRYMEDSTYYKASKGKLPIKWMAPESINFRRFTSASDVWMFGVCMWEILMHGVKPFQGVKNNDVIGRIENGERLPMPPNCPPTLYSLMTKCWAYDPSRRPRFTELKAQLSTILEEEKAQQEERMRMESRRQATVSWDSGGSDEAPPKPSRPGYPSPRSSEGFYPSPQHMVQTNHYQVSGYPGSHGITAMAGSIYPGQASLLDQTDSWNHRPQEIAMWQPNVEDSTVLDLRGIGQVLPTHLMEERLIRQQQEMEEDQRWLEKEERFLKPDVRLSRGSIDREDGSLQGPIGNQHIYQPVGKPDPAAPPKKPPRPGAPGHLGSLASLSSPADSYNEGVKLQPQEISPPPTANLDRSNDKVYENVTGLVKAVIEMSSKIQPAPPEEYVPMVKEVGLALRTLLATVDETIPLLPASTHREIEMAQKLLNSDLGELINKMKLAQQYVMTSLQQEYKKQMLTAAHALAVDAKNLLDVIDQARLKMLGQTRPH
# [4] = test system: Fibrinogen (Alexa647-labelled); assay: Alexa647-fibrinogen binding to printed small molecules – biochemical, small-molecule microarray, 635/667 nm fluorescence, artefact control for SMM control-protein annotation, profiling panel (AID 1131); details: fibrinogen-A647 binding fluorescence, higher = more signal;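 further: z-score merges 667 nm fluorescence with per-spot signal-to-noise over triplicate slides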
# [5] = biological target: Follistatin (Homo sapiens) (UniProt P19883); assay: FST protein binding to printed compounds – biochemical, small-molecule microarray, 635/667 nm fluorescence, primary screen (AID 1132); details: 635 nm fluorescence, higher = more signal
# Chain of Follistatin (Homo sapiens) (P19883 whole entry, looked up): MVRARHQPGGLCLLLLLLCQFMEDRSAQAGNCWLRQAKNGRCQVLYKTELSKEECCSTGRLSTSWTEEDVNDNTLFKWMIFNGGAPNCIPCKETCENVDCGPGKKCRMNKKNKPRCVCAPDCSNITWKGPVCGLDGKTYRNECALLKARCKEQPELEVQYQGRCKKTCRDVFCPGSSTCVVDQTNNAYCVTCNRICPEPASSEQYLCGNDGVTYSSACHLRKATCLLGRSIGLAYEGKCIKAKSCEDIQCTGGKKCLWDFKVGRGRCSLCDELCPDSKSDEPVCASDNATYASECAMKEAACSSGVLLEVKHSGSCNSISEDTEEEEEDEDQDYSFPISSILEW
# [6] = biological target: Fibroblast growth factor 2 (Homo sapiens) (UniProt P09038); assay: basic fibroblast growth factor binding to printed compounds – biochemical, small-molecule microarray, 635/667 nm fluorescence, primary screen (AID 1133); details: FGF2, fluorescence 635/667, higher = more signal
# Chain of Fibroblast growth factor 2 (Homo sapiens) (P09038 whole entry, looked up): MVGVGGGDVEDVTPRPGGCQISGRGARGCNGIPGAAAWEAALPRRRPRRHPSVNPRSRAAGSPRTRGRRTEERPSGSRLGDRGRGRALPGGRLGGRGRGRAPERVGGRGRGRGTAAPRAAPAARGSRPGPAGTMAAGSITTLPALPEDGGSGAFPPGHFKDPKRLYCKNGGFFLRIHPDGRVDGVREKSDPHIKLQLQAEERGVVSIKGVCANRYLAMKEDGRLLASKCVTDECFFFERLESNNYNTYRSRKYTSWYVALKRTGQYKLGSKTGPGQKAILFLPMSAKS
# [7] = JC-1 mitochondrial potential readout, lung cancer cells – cell-based, A549, JC-1 fluorescence, basal, 24 h, 100 nL, profiling panel (AID 1138); details: higher = more signal;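 further: A549 lung adenocarcinoma cells under basal conditions with no added stimulus; test concentration not given here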
# [8] = test system: Lefty1; assay: Lefty1 protein binding to printed compounds – biochemical, small-molecule microarray, 635/667 nm fluorescence, primary screen (AID 1139); details: fluorescence 635/667, higher = more signal
# [9] = test system: wheat germ agglutinin (Triticum aestivum), Alexa647-labelled; assay: Alexa647-WGA lectin binding to printed small molecules – biochemical, small-molecule microarray, 635/667 nm fluorescence, artefact control for SMM control-protein annotation, profiling panel (AID 1140); details: WGA-A647 binding, 635 nm fluorescence, higher = more signal;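 further: score merges 667 nm feature emission with signal to noise over triplicate slides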
# [10] = biological target: Luciferin 4-monooxygenase (Photinus pyralis) (UniProt P08659); assay: inhibition of purified Photinus pyralis luciferase – biochemical, luminescence, purified enzyme, 2006 set, primary screen (AID 1141); details: purified firefly luciferase, SteadyGlo luminescence, 30 min; higher = more signal, called active from +8 up or from −8 down;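 further: cell-free assay with purified firefly luciferase at 100 ng per well in PBS; test concentration not given here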
# Chain of Luciferin 4-monooxygenase (Photinus pyralis) (P08659 whole entry, looked up): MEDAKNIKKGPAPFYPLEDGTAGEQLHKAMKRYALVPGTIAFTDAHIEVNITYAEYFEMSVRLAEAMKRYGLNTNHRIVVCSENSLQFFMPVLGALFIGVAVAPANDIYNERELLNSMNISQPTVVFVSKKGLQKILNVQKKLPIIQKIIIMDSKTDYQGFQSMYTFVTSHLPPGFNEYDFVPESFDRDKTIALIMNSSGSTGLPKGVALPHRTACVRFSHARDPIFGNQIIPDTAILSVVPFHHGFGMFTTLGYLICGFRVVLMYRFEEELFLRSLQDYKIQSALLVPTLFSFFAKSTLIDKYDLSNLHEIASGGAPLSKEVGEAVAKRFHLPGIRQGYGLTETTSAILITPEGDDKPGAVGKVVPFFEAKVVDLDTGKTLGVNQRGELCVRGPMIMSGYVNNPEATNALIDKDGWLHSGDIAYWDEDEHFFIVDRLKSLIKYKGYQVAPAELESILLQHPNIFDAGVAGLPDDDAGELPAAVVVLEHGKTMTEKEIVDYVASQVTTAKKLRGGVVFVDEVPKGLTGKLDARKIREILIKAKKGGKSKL
# [11] = test system: Wnt5a (protein binding on small-molecule microarray); assay: small molecules binding Wnt5a protein – biophysical, small-molecule microarray, 635/667 nm fluorescence, primary screen (AID 1142); details: 635 nm fluorescence, higher = more signal;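 further: fluorescence read at 667 nm with signal to noise per printed feature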
# [12] = ATP-based viability of Huh7 replicon cells – cell-based, CellTiter-Glo luminescence, basal, 48 h, cytotoxicity control for HCV replication inhibitor project, primary screen (AID 1143); details: higher = more signal, called active from +8 up or from −8 down;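 further: Huh7 hepatoma cells carrying a hepatitis C replication reporter with no stimulus; test concentration not given here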
# [13] = Pseudomonas biofilm growth suppression – PAO1 strain, BacTiter-Glo luminescence, LB-PBS, primary screen (AID 1144); details: P. aeruginosa PAO1 biofilm, 12 h, higher = more signal
# [14] = basal CRE-LacZ reporter activity in PC12 – cell-based, unstimulated, primary screen (AID 1145); details: no forskolin, luminescence, 4.5 h, higher = more signal, called active from +8 up or from −8 down
# [15] = forskolin-driven CRE-LacZ activity in PC12 – cell-based, CRE-LacZ reporter, forskolin-stimulated, primary screen (AID 1146); details: luminescence, 4.5 h, higher = more signal, called active from +8 up or from −8 down;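 further: PC12 cells with 6xCRE LacZ reporter stimulated by forskolin 10 µM; beta-galactosidase reporter signal reflecting CREB driven transcription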
# [16] = biological target: Streptavidin (Streptomyces avidinii) (UniProt P22629); assay: compounds binding control protein streptavidin – biophysical, small-molecule microarray, 635/667 nm fluorescence, artefact control for SMM compound annotation, primary screen (AID 1147); details: higher = more signal;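 further: signal reflects streptavidin binding to arrayed compounds as a control protein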
# Chain of Streptavidin (Streptomyces avidinii) (P22629 whole entry, looked up): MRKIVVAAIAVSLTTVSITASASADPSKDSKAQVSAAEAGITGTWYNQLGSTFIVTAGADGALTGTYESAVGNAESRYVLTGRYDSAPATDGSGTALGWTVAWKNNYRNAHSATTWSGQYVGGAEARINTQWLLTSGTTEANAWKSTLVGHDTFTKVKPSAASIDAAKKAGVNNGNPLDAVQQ
# [17] = probe aInhba binding on compound microarray – biochemical, small-molecule microarray, 635/667 nm fluorescence, primary screen (AID 1148); details: higher = more signal;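 further: score merges 667nm spot fluorescence with signal-to-noise for antibody binding to printed compounds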
# [18] = biological target: Torsin-1A (Homo sapiens) (UniProt O14656); assay: TOR1A wild-type binding on microarray – cell lysate, small-molecule microarray, lysate, 635/667 nm, primary screen (AID 1149); details: COS7 hTOR1A-WT lysate, 635 nm fluorescence, higher = more signal
# Chain of Torsin-1A (Homo sapiens) (O14656 whole entry, looked up): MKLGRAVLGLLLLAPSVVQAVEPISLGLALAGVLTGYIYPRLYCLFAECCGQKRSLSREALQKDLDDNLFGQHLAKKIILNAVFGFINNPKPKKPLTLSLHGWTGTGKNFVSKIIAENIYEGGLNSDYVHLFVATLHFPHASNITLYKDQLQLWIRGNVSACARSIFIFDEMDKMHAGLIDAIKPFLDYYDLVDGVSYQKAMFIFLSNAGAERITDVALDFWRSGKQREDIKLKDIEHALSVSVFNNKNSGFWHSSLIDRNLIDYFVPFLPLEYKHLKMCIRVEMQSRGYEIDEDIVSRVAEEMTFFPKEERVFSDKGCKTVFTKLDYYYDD
# [19] = biological target: Torsin-1A (Homo sapiens) (UniProt O14656); assay: torsin A mutant lysate binding on microarrays – cell lysate, small-molecule microarray, COS7 lysate, 635/667 nm fluorescence, primary screen (AID 1150); details: COS7 hTOR1A mutant lysate, 635 nm fluorescence, higher = more signal;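 further: score pools 667 nm emission and signal to noise measuring lysate protein binding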
# [20] = test system: Sonic hedgehog protein (Shh); assay: Sonic hedgehog microarray binding compounds – biochemical, small-molecule microarray, 635/667 nm fluorescence, primary screen (AID 1151); details: 635 nm fluorescence, higher = more signal;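 further: Shh protein binding to compounds spotted on small-molecule microarray slides; score combines spot fluorescence intensity with signal-to-noise across triplicate slides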
SMILES,composite z-score [1],composite z-score [2],composite z-score [3],composite z-score [4],composite z-score [5],composite z-score [6],z-score [7],composite z-score [8],composite z-score [9],z-score [10],composite z-score [11],z-score [12],z-score [13],z-score [14],z-score [15],composite z-score [16],composite z-score [17],composite z-score [18],composite z-score [19],composite z-score [20]
CCOC(=O)C1=CC[C@@H](c2ccccc2)N(S(=O)(=O)C[Si](C)(C)C)[C@H]1c1ccccc1,1.07,1.19,0.656,0.996,1.21,0.497,-1.48,0.562,0.862,2.37 (inactive),0.389,-2.78 (inactive),-0.667 (inactive),-0.63 (inactive),1.56 (inactive),1.48,0.127,0.899,0.799,0.257
CN1C(=O)[C@]2(CCC(=O)OC(C)(C)C)N=C(c3ccc(OCCCO)cc3)O[C@@H]2c2ccccc21,1.2,1.23,0.488,0.95,1.44,1.55,1.85,0.853,0.182,-2.79 (inactive),0.935,-4.74 (inactive),-0.598 (inactive),1.41 (inactive),-0.572 (inactive),-0.201,0.134,0.112,0.401,2.11
CC(C)CNC(=O)[C@@H]1c2ccccc2C(=O)N(C2Cc3ccccc3C2)[C@H]1c1ccc(CO)cc1,0.245,0.516,-0.587,0.182,0.348,0.579,3.56,-0.499,-0.19,-0.843 (inactive),-0.0027,-0.13 (inactive),0.92 (inactive),0.118 (inactive),-0.748 (inactive),-0.861,-0.106,-1.03,0.0877,0.436
C=C(CCCC)C(=O)CC[C@H](OC(=O)c1cccnc1)c1ccc(CO)o1,3.27,1.2,-0.188,0.664,1.18,1.27,-0.555,1.65,0.791,-1.33 (inactive),0.239,0.0536 (inactive),-0.159 (inactive),-0.117 (inactive),0.484 (inactive),0.14,0.212,0.835,0.576,1.6
COCCOC(=O)N1C(=O)[C@@]2(c3cc(C#Cc4ccc(OC)cc4)ccc31)[C@H](c1ccc(OCCO)cc1)N1[C@H](c3ccccc3)[C@H](c3ccccc3)OC(=O)[C@H]1[C@@H]2C(=O)N1CCCCCCC1,-0.252,1.2,1.4,0.636,1.36,1.24,-0.625,1.36,1.01,-2.14 (inactive),0.713,-3.28 (inactive),-1.44 (inactive),0.891 (inactive),-0.498 (inactive),2.42,1.65,0.666,1.71,2.02
CC(C)CNC(=O)[C@@H]1c2ccccc2C(=O)N(CC23CC4CC(CC(C4)C2)C3)[C@H]1c1ccc(CO)cc1,1.94,1.14,0.257,0.592,0.466,-0.0903,0.47,0.366,0.674,1.27 (inactive),0.0626,-3.74 (inactive),-1.44 (inactive),-0.206 (inactive),-0.401 (inactive),0.524,-0.212,-0.218,0.546,0.354
O=C1OCCC=C[C@H]2OC34C=CCN(c5ccc(Cl)cc5)C(=O)[C@H]3N(CCO)C(=O)[C@@H]4C12 (stereo not given in full),-0.656,-0.574,-0.732,-0.262,-0.367,-1.14,-0.0109,-0.837,-0.524,-0.381 (inactive),-0.524,0.373 (inactive),0.108 (inactive),-0.228 (inactive),-0.256 (inactive),-1.23,-0.159,-1.97,-0.0899,-0.524
CC(C)(C)OC(=O)CC[C@]1(C(=O)N2CCOCC2)N=C(c2ccc(OCCCO)cc2)O[C@H]1c1ccccc1CN=[N+]=[N-],0.442,1.29,0.527,0.979,1.42,1.39,-0.423,0.23,1.19,-1.15 (inactive),1.07,-0.569 (inactive),-0.405 (inactive),-0.263 (inactive),-1.4 (inactive),1.08,0.279,1.12,1.58,0.242
C=CCOC(=O)[C@H]1[C@@H]2C(=O)O[C@@H](c3ccccc3)[C@@H](c3ccccc3)N2[C@@H](c2ccc(OCCOC(=O)[C@H]3C[C@H]4C(=O)NCC(=O)N4[C@H]3c3ccc(O)cc3)cc2)[C@]12C(=O)Nc1ccc(I)cc12,0.611,0.956,0.351,0.843,1.2,1.53,-1.28,0.971,0.204,-0.8 (inactive),0.112,-0.402 (inactive),-1.01 (inactive),-0.13 (inactive),-0.8 (inactive),0.343,-0.0736,0.406,0.349,1.55
